The values below come from PubChem BioAssay (NCI).

This is part of a sample that, as a whole, favours compounds with a hit. Of some 83,000 tested, about 20% had one in any assay.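 Interpretation: 100, growth as untreated; towards 0, rising growth inhibition; 0, no net growth; 0 to -100, cell death. Compounds scoring below 10 were considered active.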 Unmarked numbers belong to inactive results. The source made the active and inactive calls.

Some test systems named below: SR leukemia; RPMI-8226 leukemia; OVCAR-8 ovarian; OVCAR-5 ovarian; OVCAR-4 ovarian; SK-OV-3 ovarian; IGROV1 ovarian; OVCAR-3 ovarian; HS 578T breast; NCI/ADR-RES ovarian; T-47D breast; BT-549 breast; MDA-MB-435 melanoma; SW-620 colon; HCT-116 colon; HCC-2998 colon; KM12 colon; MCF7 breast.
Common to all, as to experiment: NCI-60 one-dose screen, 48 h (100 = growth as untreated, 0 = no growth, -100 = all killed)
Settings in all cases: 10 µM unless noted

On to `CCN1CCN(C(=O)[C@@]2(C)CC[C@]3(C)CC[C@]4(C)C(=CC(=O)[C@@H]5[C@@]6(C)CC[C@H](OC7C[C@@H](O)[C@@H](O)C(C)O7)C(C)(C)[C@@H]6CC[C@]54C)[C@@H]3C2)CC1` (some centres undefined), for which the growth with SR leukemia is -4.66% (active); in the test with RPMI-8226 leukemia, -25.7% (active); in the test with OVCAR-8 ovarian, 12.3%; in the test with OVCAR-5 ovarian it was 9.86% (active); with OVCAR-4 ovarian, 0.113% (active); with SK-OV-3 ovarian, 113%. Further, the growth with IGROV1 ovarian was 26.5%; with OVCAR-3 ovarian it was 105%; with HS 578T breast, 87.5%; in the test on NCI/ADR-RES ovarian, 47%; in the test on T-47D breast it was 82.6%; in the test with BT-549 breast, 87.1%. In addition, the growth in the test with MDA-MB-435 melanoma is 20.4%; in the test on SW-620 colon, 36.7%; in the test on HCT-116 colon it was 1.7% (active); with HCC-2998 colon, 37.7%; in the test with KM12 colon, 30.8%.

On to `COc1cc2nc(Cl)nc(Nc3cccc(C(=O)/C=C/c4ccccc4)c3)c2cc1OC`, for which the growth in the test with SR leukemia is 8.85% (active); in the test with RPMI-8226 leukemia, -2.13% (active); in the test with OVCAR-8 ovarian, 49.6%; with OVCAR-5 ovarian, 68.9%; with OVCAR-4 ovarian it was 70.6%; in the test with SK-OV-3 ovarian, 81.1%. Further, the growth with IGROV1 ovarian was 37.3%; in the test with OVCAR-3 ovarian, 38.2%; in the test with HS 578T breast, 98.5%; in the test with NCI/ADR-RES ovarian it was 49.9%; in the test with T-47D breast, 68.8%; in the test on BT-549 breast, 62.9%. Also, the growth is 36.5% in the test on MDA-MB-435 melanoma; -11.9% (active) with SW-620 colon; 12.3% in the test on MCF7 breast; -52.1% (active) with HCT-116 colon; 57.4% in the test with HCC-2998 colon; 9.13% (active) with KM12 colon.

For the molecule `COc1ccc2c(c1)c(-c1nc(-c3c[nH]c4ncccc34)cs1)cn2CCCN1CCCCC1`, the growth with SR leukemia was -38% (active); with RPMI-8226 leukemia it was -33% (active); in the test on OVCAR-8 ovarian it was 49.1%; in the test on OVCAR-5 ovarian, 77.4%; in the test with OVCAR-4 ovarian it was 62.6%; with SK-OV-3 ovarian it was 61.7%. The growth with IGROV1 ovarian is 34.4%; with OVCAR-3 ovarian, 27.8%; in the test on HS 578T breast, 59.7%; in the test on NCI/ADR-RES ovarian, 58.7%; in the test on T-47D breast, 66.1%; in the test on BT-549 breast, 67.5%. For the same molecule, the growth in the test on MDA-MB-435 melanoma is -84.6% (active); in the test with SW-620 colon, -43.3% (active); in the test with HCT-116 colon, 25.9%; with HCC-2998 colon, 88.5%; in the test with KM12 colon, 47.3%.

As to `O=C1c2cccc3cccc(c23)C(=O)N1CC#Cc1ccc2c3c(cccc13)C(=O)N(CCO)C2=O`, the growth in the test with SR leukemia was 71.4%; with RPMI-8226 leukemia, 74.5%; in the test on OVCAR-8 ovarian it was 86.5%; in the test on OVCAR-5 ovarian, 105%; in the test with OVCAR-4 ovarian, 92.7%; with SK-OV-3 ovarian, 92.4%. For the same molecule, the growth was 48.5% in the test with IGROV1 ovarian; 87% with OVCAR-3 ovarian; 83.3% with HS 578T breast; 91.7% with NCI/ADR-RES ovarian; 98.2% in the test with T-47D breast; 86.4% with BT-549 breast. The growth in the test with MDA-MB-435 melanoma is 92.7%; in the test on SW-620 colon, 92.2%; with MCF7 breast, 106%; with HCT-116 colon, 78.4%; with KM12 colon, 101%.

For `CN1CCN(c2ccc3nc(-c4[nH]ncc4Nc4ncnc5c4OCCCN5)[nH]c3c2)CC1`, the growth in the test on SR leukemia is 3.46% (active); in the test with RPMI-8226 leukemia it was -36.3% (active); in the test with OVCAR-8 ovarian, 0.0729% (active); in the test with OVCAR-5 ovarian it was -61.4% (active); with OVCAR-4 ovarian, -35.2% (active); with SK-OV-3 ovarian, -21.5% (active). Moreover, the growth in the test on IGROV1 ovarian was -21.4% (active); in the test on OVCAR-3 ovarian it was -32.2% (active); in the test with HS 578T breast it was -5.79% (active); with NCI/ADR-RES ovarian, -6.16% (active); with T-47D breast, -27.4% (active); in the test with BT-549 breast, -74.2% (active). Moreover, the growth was -80.1% (active) in the test with MDA-MB-435 melanoma; -58.1% (active) in the test on SW-620 colon; -11.8% (active) in the test with HCT-116 colon; -84.2% (active) in the test with HCC-2998 colon; -72.7% (active) in the test on KM12 colon.

With `CC(=O)O[C@H]1CC[C@]2(C)[C@H]3CC=C4[C@@H]5[C@H](C)[C@@H](C)CC[C@]5(C(=O)NCCNCCNCCN)CC[C@@]4(C)[C@]3(C)CC[C@H]2C1(C)C`, the growth is -5.48% (active) in the test on SR leukemia; 42.3% in the test with RPMI-8226 leukemia; 96% in the test on OVCAR-8 ovarian; 96.1% in the test on OVCAR-5 ovarian; 95.2% in the test with OVCAR-4 ovarian; 106% in the test on SK-OV-3 ovarian. Besides, the growth was 57% with IGROV1 ovarian; 89.8% in the test on OVCAR-3 ovarian; 95.4% with HS 578T breast; 89.8% with NCI/ADR-RES ovarian; 63.8% in the test with T-47D breast; 93.7% in the test with BT-549 breast. The growth is 83% in the test with MDA-MB-435 melanoma; 87.3% in the test on SW-620 colon; 58.1% in the test with MCF7 breast; 62.3% with HCT-116 colon; 80% in the test on HCC-2998 colon; 86.2% in the test with KM12 colon.

On to `Cc1cc2nc3c4cc([N+](=O)[O-])cc([N+](=O)[O-])c4n(CCN(C)C)c3nc2cc1C`, for which the growth in the test on SR leukemia is 5.05% (active); in the test with RPMI-8226 leukemia it was 67.5%; in the test on OVCAR-8 ovarian, 61.4%; in the test on OVCAR-5 ovarian it was 87.8%; with OVCAR-4 ovarian it was 90.8%; in the test with SK-OV-3 ovarian, 90.2%. For the same molecule, the growth with IGROV1 ovarian is 60.2%; in the test with OVCAR-3 ovarian, 92.6%; with HS 578T breast, 90.2%; in the test with NCI/ADR-RES ovarian, 57.8%; in the test on T-47D breast it was 73.6%; in the test on BT-549 breast it was 90.7%. In addition, the growth with MDA-MB-435 melanoma is 92.1%; in the test on SW-620 colon, 45.6%; in the test with MCF7 breast, 63.2%; with HCT-116 colon, 45.3%; in the test on HCC-2998 colon, 88.2%; with KM12 colon, 77.1%.

Take `COc1ccccc1-n1cnc(N)c1C(=O)c1cc(OC)c(OC)c(OC)c1`: the growth is 30.2% in the test with SR leukemia; 30.9% in the test with RPMI-8226 leukemia; 61.8% in the test on OVCAR-8 ovarian; 79.1% with OVCAR-5 ovarian; 65.9% in the test on OVCAR-4 ovarian; 48.2% in the test on SK-OV-3 ovarian. Also, the growth in the test with IGROV1 ovarian was 45.5%; in the test on OVCAR-3 ovarian, -21.3% (active); in the test with HS 578T breast it was -12.8% (active); with NCI/ADR-RES ovarian, 55.1%; in the test with T-47D breast it was 49.8%; in the test on BT-549 breast, 47.1%. Besides, the growth in the test with MDA-MB-435 melanoma is -15% (active); with SW-620 colon, 23.7%; with MCF7 breast it was 12.4%; with HCT-116 colon it was 24.5%; with KM12 colon it was 16.1%.
